Assay outcomes from PubChem BioAssay.
SARS PLpro yeast = SARS-CoV PLP inhibition in yeast; 330,000 tested, 0.19% active; Potency, µM (series often up to 32.9 µM), inactives show top-dose activity, positive = growth rescue, usual class: activators; S. cerevisiae expressing SARS-CoV PLpro, growth rescue; note: potency is the fitted concentration of half-maximal effect; 0% is about no effect; nearly all actives have a fitted effect of over 55% in size
NS1 inh = influenza NS1 inhibition | AID 2326 | 270,000 tested, 0.4% active | Potency, µM (top dose mostly 46.1 µM), without a hit: at the highest dose activity, positive = more growth; note: potency is the fitted concentration of half-maximal effect; actives are rising curves; nearly all actives have a fitted effect of over 50% in size
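Compounds were scored for reversing the slow growth caused by influenza A NS1 in S. cerevisiae, measured by optical density at 600 nm. Assay medium contained 2% galactose at pH 6.0; NS1-free yeast of the same strain were the positive control.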
Shiga inhibitor = blocks Shiga toxin action in Vero cells | Vero cells, Shiga toxin protein synthesis inhibition reporter | inhibition, % at 38.7 µM | 290,000 tested, 9.2% active | AID 2315; in the data active = inhibition mostly above about 28%, no sharp cut-off; inactive = mostly below about 43%; note: 0% is about no effect
CHX counter = counter-screen for Shiga toxin inhibitors: cycloheximide protein synthesis inhibition; cell reporter, cycloheximide protein synthesis inhibition counterscreen; AID 2314; max response, %; 300,000 tested, 12% active; in the data active = max response mostly above about 13%, no sharp cut-off; inactive = mostly below about 14%; note: read at 38.3 µM for the half of the compounds with a filed dose; 0% is about no effect
Numbers without * were called inactive; u = inconclusive; x = no result given. This is a sample that favours compounds with a hit; in the whole collection about 12% have one here. Unless noted, calls come from the whole dose curve.

SMILES	SARS PLpro yeast	NS1 inh	Shiga inhibitor	CHX counter
COc1ccc(N/C=C2\CCc3ccccc3C2=O)cc1	-4%	-35%	-4	3
O=C(COc1ccccc1)NC(=S)N1CCc2ccccc21	-25%	-33%	38*	40*
COc1ccc(C2=C/C(=C\c3cccc(OC(C)=O)c3)C(=O)O2)cc1	0%	3%	34	24*
Cc1oc2cc3oc(=O)cc(C)c3cc2c1C	-2%	-2%	24	22*
COc1ccc2c(Cl)c(C(=O)NC3CCS(=O)(=O)C3)sc2c1 (stereo not given)	u	-10%	36*	20*
COc1cccc(/C=C2/C(=O)NN(c3ccc(F)cc3)C2=O)c1	0%	8%	-1	-3
Cc1ccc(/C=C/c2nnc(-c3ccccc3)o2)cc1	-3%	-9%	65	23*
O=C(c1ccccc1)c1cnc(-c2ccc(Cl)cc2)s1	9%	7%	116*	39*
O=C(O)Cc1sc(Nc2cccc3ccccc23)nc1-c1ccccc1	10%	x	x	x
O=C(N/N=C/c1cc2ccccc2nc1Cl)[C@H]1C[C@@H]1c1ccccc1	4%	14%	-16	-2
COC(=O)CCCC(=O)NCC1(N(C)Cc2ccccc2)Cc2ccccc2C1	1%	3%	-5	1
O=C(Nc1nc2ccccc2s1)Nc1ccc(F)cc1F	12%	3%	72*	53*
CCCCn1c(N)c(N(CCC(C)C)C(=O)CCCc2nc3ccccc3s2)c(=O)[nH]c1=O	3%	9%	-10	7
Fc1ccc(-n2nnc(-c3ccccc3)n2)cc1	5%	8%	-7	-3
O=C(CSc1nnnn1-c1ccc2c(c1)OCCO2)N1CCc2ccccc21	4%	0%	-10	-7
O=[N+]([O-])c1cccc(/C=N/N2CCN(c3ccccn3)CC2)c1	-13%	5%	1	15*
O=C(c1ccccc1)c1ccc2nc(-c3ccc(NC(=O)c4ccccc4F)cc3)[nH]c2c1	-1%	23%	34*	12
COc1cccc(C(=O)OCC(=O)NCCCc2ccccc2)c1	-2%	-40%	-7	-2
O=C(CSc1ncnc2nc[nH]c12)c1ccc2ccccc2c1	-18%	-6%	42*	33*
COc1ccc(-c2c(C)oc3cc(O)cc(O)c3c2=O)cc1OC	u	-35%	39	-1
Cc1ccccc1C(=O)NNC(=O)c1ccncc1	-2%	-2%	-2	-2
Oc1[nH]c2ccccc2c1C=Nc1ccc2c(c1)OCCO2	-12%	-13%	53	32*
COc1ccc(OC)c2c1C(=O)C(Cl)=C(Cl)C2=O	-5%	-83%	13	15*
CCC(=O)NC1=C(Cl)C(=O)C(NC(=O)CC)=C(Cl)C1=O	-6%	2%	5	14*
COc1ccc2oc(=N)c(C(=O)Nc3ccc(C)cc3)cc2c1	0%	4%	27	13
SMILES	SARS PLpro yeast	NS1 inh	Shiga inhibitor	CHX counter
Cc1cccc(NC(=O)NC2CCCCCCC2)c1	-4%	-26%	93*	41*
CCOc1ccccc1C(=O)N/N=C/c1coc2ccc(Cl)cc2c1=O	4%	-74%	-12	-3
COc1ccc(/C=N/Nc2nccnc2Cl)cc1	-10%	-10%	39	36*
CCOC(=O)c1ccc(Nc2ncnc3c2cnn3C)cc1	-2%	-36%	6	0
N#C/C(=C1\CCCN1)c1ccc2ccccc2n1	-2%	1%	18	29
CSc1sc(-c2nnc(SCC(=O)Nc3ccc(Cl)cc3)n2C)c2c1C=CCC2	0%	4%	1	-3
O=C(CNc1ccccc1)N/N=C/c1ccc2c(c1)OCO2	2%	-1%	29*	20*
CN1c2ccccc2N(C)C1c1ccc2c(c1)OCO2	2%	-1%	6	-1
COc1ccccc1C(=O)NNC(=O)c1cccc(F)c1	-10%	-9%	88*	51*
O=C(O)c1cccc2c1C(=O)c1cc(Br)ccc1S2(=O)=O	-2%	x	x	x
CCOc1ccc2nc(NC(=O)c3ccccn3)sc2c1	-1%	-48%	45*	24*
CCc1ccc(CNc2ccc3c(c2)ncn3C)cc1	-8%	-45%	73*	25*
COc1cc(CO)c(Br)cc1OCC(N)=O	0%	11%	-4	-2
CCOc1ccc(CN2CCNC(=O)C2CC(=O)NCC2CCOCC2)cc1 (stereo not given)	u	1%	-5	-3
O=C1C=C(c2ccc(C(=O)O)c(Cl)c2)C[C@@H](c2ccc3c(c2)OCO3)C1	-1%	x	x	x
Nc1nc(SCc2ccc3c(c2)OCO3)n[nH]1	x	5%	12	21
c1ccc(CSc2nc3ccccc3[nH]2)cc1	3%	-3%	57*	44*
O=C(CSc1nnc(-c2ccc(O)cc2)o1)Nc1cccc(O)c1	2%	7%	64	24*
CCN(CC)S(=O)(=O)c1cc(C(=O)NC2=NCCS2)ccc1Cl	-25%	-112%	-2	1
S=C(NCc1ccco1)Nc1cccc(Cl)c1Cl	7%	4%	48	9
CN(C)S(=O)(=O)Oc1cccc(C(=O)Nc2ccc(Cl)cc2)c1	-4%	-8%	153*	45*
C=CCOC(=O)CSCC(NC(=O)OC(C)(C)C)C(=O)OCC (stereo not given)	1%	-1%	-6	-2
Cc1ccc(OCC(=O)Nc2ccc3oc(=O)ccc3c2)cc1	-4%	-6%	2	-1
C/C(=N\OC(=O)c1ccc(Br)cc1)c1ccccn1	-34%	-24%	13	4
Oc1ccc(-c2csc(-c3cccnc3)n2)c(O)c1	-5%	x	111*	35*
SMILES	SARS PLpro yeast	NS1 inh	Shiga inhibitor	CHX counter
Cc1c(/C=N\NC(=O)c2csc3ccccc23)cnn1C	2%	7%	27*	11
Cc1ccsc1C(=O)OCC(=O)Nc1sccc1C(N)=O	-5%	1%	65*	42*
Cn1ccnc1SCC(=O)c1ccc2ccccc2c1	14%	1%	88*	39*
CC(=O)Nc1cccc(-c2csc(N)n2)c1	0%	6%	30	-2
COCCCNC(=O)COC(=O)c1ccc(-c2nc3ccccc3s2)s1	0%	x	76*	47*
CSc1oc(-c2ccccc2)nc1S(=O)(=O)c1ccc(F)cc1	-4%	-9%	-5	-3
O=C(Cc1ccccc1)Nc1cc([N+](=O)[O-])ccc1N1CCOCC1	0%	-2%	-5	-1
